Screening results from PubChem BioAssay.
SNCA expr inhib: Primary qHTS assay for inhibitors of alpha-synuclein gene (SNCA) expression; HEK-293 SNCA-luciferase knock-in, luminescence, 24 h; Potency, µM (doses to about 57.2 µM), inactives show at the highest dose activity change, negative = inhibition, actives largely listed as inhibitors; 140,000 compounds, 0.17% hits; AID 1671194, 2021;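 further: potency means the concentration at half of the fitted maximal effect; plate controls were DMSO cells for no effect and cell-free wells for full effect; nearly all actives have a fitted effect of over 45% in size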
SNCA viab count: GF-AFC viability counterscreen for inhibitors of alpha-synuclein gene (SNCA) expression; HEK-293-SNCA-luc viability, GF-AFC fluorescence, 24 h; Potency, µM (titrated, usually from 57.1 µM), for the others: top-dose activity change, negative = cytotoxicity, actives largely listed as cytotoxic; 150,000 compounds, 0.12% hits; AID 1671193, 2021;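 further: potency means the concentration at half of the fitted maximal effect; 0% = DMSO-treated cells and -100% = medium-only wells without cells; nearly all actives have a fitted effect of over 30% in size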
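HEK-293-SNCA-luc cells (1500/well) plated 24 h, then exposed 24 h to a dilution series; GF-AFC added 30 min at 37C, fluorescence 405/540 nm; normalised to medium-only and DMSO wells, Hill fit.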
GPT2 inh: Primary qHTS assay for inhibitors of Glutamate pyruvate transaminase 2 (GPT2) | Alanine aminotransferase 2 (Homo sapiens), Q8TD30 | Recombinant GPT2, coupled pyruvate oxidase/HRP Amplex Red fluorescence | Potency, µM (series often up to 57.7 µM), inactives show top-dose activity change, negative = inhibition, actives largely listed as inhibitors | 100,000 compounds, 0.25% hits | AID 1671188, 2021; further: potency means the concentration at half of the fitted maximal effect; nearly all actives have a fitted effect of over 60% in size
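Fluorescence read-out: pyruvate from GPT2 turnover coupled to pyruvate oxidase, HRP and Amplex Red (0.2mM ThPP, 0.2U/mL PO and HRP, 50uM Amplex final). Substrates 250uM a-KG, 2mM L-alanine; enzyme 10ng/uL; 30 min RT.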
IP6K1 inh: Primary qHTS assay for small molecule inhibitors of Inositol hexaphosphate kinase 1 (IP6K1) | IP6K1 kinase, ADP-Glo luminescence, 2 h; stronger effect = lower value | activity change, % (series mostly up to about 58 µM) | 140,000 compounds, 0.81% hits | AID 1645851, 2021; in the data active means activity change below about -25%
Target sequence (Q92551 whole entry, looked up): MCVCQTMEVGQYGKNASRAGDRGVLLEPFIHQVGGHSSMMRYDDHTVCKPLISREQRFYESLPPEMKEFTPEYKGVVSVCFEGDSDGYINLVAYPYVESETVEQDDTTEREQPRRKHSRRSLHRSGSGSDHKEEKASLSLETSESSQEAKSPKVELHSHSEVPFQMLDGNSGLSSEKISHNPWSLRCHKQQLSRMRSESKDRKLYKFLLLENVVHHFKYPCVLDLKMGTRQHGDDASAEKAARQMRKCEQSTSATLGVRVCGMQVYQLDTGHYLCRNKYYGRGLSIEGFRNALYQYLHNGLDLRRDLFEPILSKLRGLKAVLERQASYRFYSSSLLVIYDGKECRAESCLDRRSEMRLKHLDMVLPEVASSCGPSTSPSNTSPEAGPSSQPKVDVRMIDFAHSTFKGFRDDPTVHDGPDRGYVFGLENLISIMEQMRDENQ
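ADP-Glo luminescence measures ADP made by human IP6K1 during a 2 h RT reaction with ATP/IP6 (mix at 1.3 mM/130 uM); top library doses 57.5 and 19.1 uM final.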
Active calls of the source: *; [ ] = remark or other dose. Most compounds without a hit are left out; they make up all but 1% or so of the library. Unless noted, the call rests on the fitted dose curve; in most records, active means well fitted curve in the direction sought with a large enough effect; inconclusive means small, poorly fitted or top-dose-only effect, or another doubt; inactive means no such curve, though single readings can be large; an effect the other way counts as inactive or inconclusive. Unless noted, on the % scale 0 is the no-effect control and ±100 the full control effect.

`O=C(c1ccncc1)N1CCCN(c2ccnc3ccnn23)CC1` gave SNCA expr inhib 13.4%[87.6 µM], SNCA viab count -0.2%[87.6 µM], GPT2 inh 0.7%[88.5 µM] and IP6K1 inh -24.2.
O=C(Nc1nc2nc(-c3ccccc3)cc(=O)n2[nH]1)c1ccc(Cl)cc1 was read as SNCA expr inhib 10.2%, SNCA viab count 3.0% and IP6K1 inh -0.2.
Screening C#CCn1c(/C=C/c2ccc(Cl)cc2)nc2ccccc21 returned SNCA expr inhib -67.2%, SNCA viab count -24.5% and IP6K1 inh -19.7.
For CCC(CC)C(=O)NC[C@@H]1C=C(C)[C@H](Cc2nc3c(C)cccc3[nH]2)C[C@H]1C(C)C the results were SNCA expr inhib inconclusive, SNCA viab count 14.1µM*, GPT2 inh inactive and IP6K1 inh 16.2.
For Cc1ccc(-c2cn3c(n2)sc2cc(C(=O)NCCCN4CCCCC4)ccc23)cc1 the results were SNCA expr inhib inconclusive, SNCA viab count 25.1µM* and IP6K1 inh -9.4.
Screening O=C(N1CCN(C/C=C/c2ccccc2)CC1)C12CNCC1CNC2 (configuration not stated) returned SNCA expr inhib -16.9%, SNCA viab count 6.7%, GPT2 inh 2.0% and IP6K1 inh 8.9.
For CCCCOc1ccc(S(=O)(=O)n2nc(C)c(S(=O)(=O)N3CCCCCC3)c2C)cc1 the results were SNCA expr inhib -3.4%, SNCA viab count 14.6% and IP6K1 inh -5.9.
CCOCCCNC(=O)c1cc(-c2cccc(F)c2)nc2c1cnn2C was read as IP6K1 inh 1.1.
`CCS(=O)(=O)c1ncc(Cl)c(C(=O)N2CCN(c3cccc(Cl)c3)CC2)n1` gave SNCA expr inhib 2.24µM*, SNCA viab count 3.55µM* and IP6K1 inh -5.6.
For CN1Cc2sccc2C(c2ccc(O)c(O)c2)C1 (configuration not stated) the results were SNCA expr inhib 14.5%, SNCA viab count -18.2% and GPT2 inh 3.98µM*.
CC(C)C[C@H](NC(=O)CNC(=O)c1cc(Cl)ccc1Cl)B(O)O was read as SNCA expr inhib 0.541µM*, SNCA viab count inconclusive and GPT2 inh inactive.
For CNC(=O)c1cc(C2CC2)nc2c1c(C1CCCN([S+](=O)([O-])c3ccccc3)C1)nn2C (configuration not stated) the results were IP6K1 inh -4.4.
O=C(NC1CCOCC1)C1CCCN(Cc2cccc(-c3ccc(F)cc3F)c2)C1 (configuration not stated) was read as SNCA expr inhib -22.6%, SNCA viab count -7.2%, GPT2 inh inconclusive and IP6K1 inh -6.8.
`CCOC(=O)C1CCN(C(=O)CC(c2ccc(OC)c(OC)c2)c2c[nH]c3c(CC)cccc23)CC1` (configuration not stated) gave SNCA expr inhib 4.2%, SNCA viab count -14.0%, GPT2 inh 3.3% and IP6K1 inh -2.4.
`CCOC(=O)c1c(C)n(-c2ccccc2)c2ccc(OC(=O)c3ccccc3NC(=O)C(C)(C)C)cc12` gave SNCA expr inhib 12.6µM*, SNCA viab count inconclusive and IP6K1 inh -17.0.
COc1ccc(C2=NN(S(C)(=O)=O)C(c3cn(-c4ccccc4)nc3-c3cccs3)C2)cc1 (configuration not stated) was read as SNCA expr inhib -11.4%, SNCA viab count 6.6% and IP6K1 inh 17.6.
For COc1ccc(C2C(=O)N(C3CCCCC3)CC(=O)N2CCC2=CCCCC2)cc1 (configuration not stated) the results were SNCA expr inhib 22.4µM*, SNCA viab count inconclusive and IP6K1 inh 7.4.
`COc1ccccc1CNC[C@@H]1C=C(C)[C@H](Cc2nc3c(C)cccc3[nH]2)C[C@H]1C(C)C` gave SNCA expr inhib inconclusive, SNCA viab count 35.5µM*, GPT2 inh -8.9%[88.5 µM] and IP6K1 inh 5.8.
For O=c1cc(-c2ccncc2)oc2c(-c3cccc(CO)c3)nccc12 the results were SNCA expr inhib -7.1%[87.6 µM], SNCA viab count 0.5%[87.6 µM], GPT2 inh inactive and IP6K1 inh -11.1.
